This is part of a sample that, as a whole, favours compounds with a hit. Of some 79,000 tested, about 15% had one in any assay. Calls of active or inactive are those of the source. Cut-off read from the data, not from the text of the source: active = growth inhibition above about 70%; inactive = the rest.
Test: NCI Yeast Anticancer Drug Screen. Data for the mlh1 strain (AID 171);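 note: 0% = growth of vehicle-treated control cultures of the same strain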
Settings: S. cerevisiae mlh1 strain growth inhibition; at 1.2 µM; active compounds read high
Procedure, shortened: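 Test agents were incubated with yeast bearing a defined DNA damage repair or cell cycle control alteration; values are growth inhibition normalised to vehicle-treated cultures.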

Row | SMILES | growth inhibition
1 | CCC/C(Cl)=N\OC(=O)Nc1cccc(C(F)(F)F)c1 | 3% (inactive)
2 | [O-][n+]1c2ccc(O)cc2nc2ccc(Cl)cc21 | 4% (inactive)
3 | Clc1ccccc1C1OC1c1ccccc1Cl (stereo not drawn) | -69% (inactive)
4 | c1ccc2c(c1)c1ncccc1c1nccnc21 | -10% (inactive)
5 | CC(=O)Nc1ccc2c(c1)C(=Nc1ccc(C(=O)O)cc1)c1ccccc1-2 | -3% (inactive)
6 | COc1ccc(OC)c2cc3ccccc3cc12 | 14% (inactive)
7 | COc1cc(C2c3cc4c(cc3OC(NNc3ccccc3)C2C)OCO4)cc(OC)c1OC (stereo not drawn) | 16% (inactive)
8 | O=C1c2cc([N+](=O)[O-])ccc2-c2cccc(F)c21 | -3% (inactive)
9 | CCCCCCCCCCCC(=O)N(C)C | -32% (inactive)
10 | CCCCCCCCCCCC1=C(O)C(=O)C=C(O)C1=O | -12% (inactive)
11 | Cc1ccc(CSC(N)=Nc2ccccc2)cc1C | -7% (inactive)
12 | CCCCCCCCCCC1CCC(=O)O1 (stereo not drawn) | -2% (inactive)
13 | O=[N+]([O-])c1cc(CCl)ccc1CCl | 4% (inactive)
14 | Nc1ccc2c(c1)C(=O)c1cccc(N)c1C2=O | 0% (inactive)
15 | CCCCCCCCCCNC(=O)OCC | -3% (inactive)
16 | CC1=C(C)Cc2c(O)ccc(O)c2C1 | -1% (inactive)
17 | COc1ccc2c(c1)C(=O)c1ccccc1C2 | 1% (inactive)
18 | CCC(=O)OCCn1c2nc(=O)[nH]c(=O)c-2nc2cc(C)c(C)cc21 | -11% (inactive)
19 | O=C(OCCN1CCCCCC1)C(c1ccsc1)C1CCCCC1 (stereo not drawn) | 8% (inactive)
20 | Oc1c(Br)cc(Br)cc1C1CCCCC1 | -26% (inactive)

Row | SMILES | growth inhibition
21 | CC1(C)[C@@H]2CC[C@]1(C)[C@H](OC(=O)CSC#N)C2 | 7% (inactive)
22 | S=C(N/N=C(/c1ccccc1)c1ccccn1)N1CCCCCC1 | -3% (inactive)
23 | Cc1ccc2[nH]c3c(C)c4cc[n+](C)cc4c(C)c3c2c1 | 7% (inactive)
24 | CNC(=O)OCc1c(COC(=O)NC)c(-c2ccc(-c3ccccc3)cc2)n(C)c1C | -1% (inactive)
25 | COc1ccccc1/C=C1\Sc2scc(-c3cccc([N+](=O)[O-])c3)[n+]2C1=O | 34% (inactive)
26 | O=[N+]([O-])c1ccc2c(c1)C(N1CCN(CCO)CC1)Cc1ccc(F)cc1S2 (stereo not drawn) | -3% (inactive)
27 | Cc1ccc(CCC2=CCCc3c2ccc2ccccc32)cc1 | -3% (inactive)
28 | O=[N+]([O-])c1cccc2nccc(NCCCO)c12 | -26% (inactive)
29 | Cc1ccc(-n2cc(-c3ccc(Cl)cc3)c(C#N)c2N)cc1 | -6% (inactive)
30 | Cc1ccc(S/N=C\c2ccccc2O)cc1 | 9% (inactive)
31 | O=C(O)C1OC1(c1cccc(Cl)c1)c1ccccc1Cl (stereo not drawn) | -26% (inactive)
32 | NC(=S)N/N=C\c1nccc2ccccc12 | 3% (inactive)
33 | Clc1cccc(C(Nc2nncs2)Nc2nncs2)c1Cl | -1% (inactive)
34 | O=C(OCC=C1CCCC1)c1cc([N+](=O)[O-])cc([N+](=O)[O-])c1 | -2% (inactive)
35 | O=C(Nc1ccccc1)C(=O)C(C(=O)c1ccccc1)C(c1ccccc1)c1ccccc1 (stereo not drawn) | 3% (inactive)
36 | N#CN1C2CCC1CC(=O)C2 | -19% (inactive)
37 | COc1ccccc1C(=O)OCC1CCCN2CCCCC12 (stereo not drawn) | 23% (inactive)
38 | CCNc1nnc(CSc2nc(-c3ccccc3)c(-c3ccccc3)[nH]2)s1 | 3% (inactive)
39 | O=C1c2ccccc2-c2n[nH]c3cccc1c23 | -42% (inactive)

Same assay, conditions: S. cerevisiae mlh1 strain growth inhibition; at 3.7 µM; active compounds read high

Row | SMILES | growth inhibition
40 | CCC/C(Cl)=N\OC(=O)Nc1cccc(C(F)(F)F)c1 | 7% (inactive)
41 | [O-][n+]1c2ccc(O)cc2nc2ccc(Cl)cc21 | 10% (inactive)
42 | Clc1ccccc1C1OC1c1ccccc1Cl (stereo not drawn) | -69% (inactive)
43 | c1ccc2c(c1)c1ncccc1c1nccnc21 | -4% (inactive)
44 | CC(=O)Nc1ccc2c(c1)C(=Nc1ccc(C(=O)O)cc1)c1ccccc1-2 | 1% (inactive)
45 | COc1ccc(OC)c2cc3ccccc3cc12 | 9% (inactive)
46 | COc1cc(C2c3cc4c(cc3OC(NNc3ccccc3)C2C)OCO4)cc(OC)c1OC (stereo not drawn) | 23% (inactive)
47 | O=C1c2cc([N+](=O)[O-])ccc2-c2cccc(F)c21 | 5% (inactive)
48 | CCCCCCCCCCCC(=O)N(C)C | -35% (inactive)
49 | CCCCCCCCCCCC1=C(O)C(=O)C=C(O)C1=O | -9% (inactive)
50 | Cc1ccc(CSC(N)=Nc2ccccc2)cc1C | -12% (inactive)
51 | CCCCCCCCCCC1CCC(=O)O1 (stereo not drawn) | 0% (inactive)
52 | O=[N+]([O-])c1cc(CCl)ccc1CCl | 13% (inactive)
53 | Nc1ccc2c(c1)C(=O)c1cccc(N)c1C2=O | 7% (inactive)
54 | CCCCCCCCCCNC(=O)OCC | 2% (inactive)
55 | CC1=C(C)Cc2c(O)ccc(O)c2C1 | 5% (inactive)
56 | COc1ccc2c(c1)C(=O)c1ccccc1C2 | -1% (inactive)
57 | CCC(=O)OCCn1c2nc(=O)[nH]c(=O)c-2nc2cc(C)c(C)cc21 | -6% (inactive)
58 | O=C(OCCN1CCCCCC1)C(c1ccsc1)C1CCCCC1 (stereo not drawn) | 21% (inactive)
59 | Oc1c(Br)cc(Br)cc1C1CCCCC1 | -12% (inactive)

Row | SMILES | growth inhibition
60 | CC1(C)[C@@H]2CC[C@]1(C)[C@H](OC(=O)CSC#N)C2 | 9% (inactive)
61 | S=C(N/N=C(/c1ccccc1)c1ccccn1)N1CCCCCC1 | -2% (inactive)
62 | Cc1ccc2[nH]c3c(C)c4cc[n+](C)cc4c(C)c3c2c1 | 25% (inactive)
63 | CNC(=O)OCc1c(COC(=O)NC)c(-c2ccc(-c3ccccc3)cc2)n(C)c1C | 10% (inactive)
64 | COc1ccccc1/C=C1\Sc2scc(-c3cccc([N+](=O)[O-])c3)[n+]2C1=O | 89% (active)
65 | O=[N+]([O-])c1ccc2c(c1)C(N1CCN(CCO)CC1)Cc1ccc(F)cc1S2 (stereo not drawn) | -3% (inactive)
66 | Cc1ccc(CCC2=CCCc3c2ccc2ccccc32)cc1 | -4% (inactive)
67 | O=[N+]([O-])c1cccc2nccc(NCCCO)c12 | -7% (inactive)
68 | Cc1ccc(-n2cc(-c3ccc(Cl)cc3)c(C#N)c2N)cc1 | -5% (inactive)
69 | Cc1ccc(S/N=C\c2ccccc2O)cc1 | 2% (inactive)
70 | O=C(O)C1OC1(c1cccc(Cl)c1)c1ccccc1Cl (stereo not drawn) | -25% (inactive)
71 | NC(=S)N/N=C\c1nccc2ccccc12 | -9% (inactive)
72 | Clc1cccc(C(Nc2nncs2)Nc2nncs2)c1Cl | 0% (inactive)
73 | O=C(OCC=C1CCCC1)c1cc([N+](=O)[O-])cc([N+](=O)[O-])c1 | 4% (inactive)
74 | O=C(Nc1ccccc1)C(=O)C(C(=O)c1ccccc1)C(c1ccccc1)c1ccccc1 (stereo not drawn) | 2% (inactive)
75 | N#CN1C2CCC1CC(=O)C2 | -11% (inactive)
76 | COc1ccccc1C(=O)OCC1CCCN2CCCCC12 (stereo not drawn) | 15% (inactive)
77 | CCNc1nnc(CSc2nc(-c3ccccc3)c(-c3ccccc3)[nH]2)s1 | 5% (inactive)
78 | O=C1c2ccccc2-c2n[nH]c3cccc1c23 | -38% (inactive)

Source: PubChem BioAssay (NCI)
